From PubChem BioAssay AID2314 (National Center for Advancing Translational Sciences (NCATS), 2010)
Screen size: about 300,000 compounds; about 37,000 (12%) were called active. Only a selection was taken, and actives are over-represented in it overall. Values without a mark were called inactive. Rule as the data show it: active = max response mostly above about 13% (no sharp cut-off); inactive = mostly below about 14%.

Assay: Cycloheximide Counterscreen for Small Molecule Inhibitors of Shiga Toxin; also: read at 38.3 µM for the half of the compounds with a filed dose; 0% is about no effect
Details: cell reporter, cycloheximide protein synthesis inhibition counterscreen; active compounds read high

Row | Compound | max response
1 | CNC(=O)CSc1nnc(CCc2ccccc2)n1-c1ccccc1 | 1.1%
2 | CN(C)S(=O)(=O)c1ccc2oc(SCC(=O)Nc3ccccc3F)nc2c1 | 40% (active)
3 | O=C(NC1CCC(O)CC1)c1ccccc1OCc1ccc(F)cc1 (configuration not stated) | -3.74%
4 | CC(C)(C)NCCCOc1ccc(Cl)cc1C(C)(C)C | -3.93%
5 | COC(=O)c1[nH]c2ccc(Br)cc2c1NC(=O)Oc1ccccc1 | 47% (active)
6 | O=S(=O)(c1ccc(Cl)s1)N1CCC2(CC1)OCCO2 | 2.18%
7 | Cc1ccc(N2C(=O)CN=C2Nc2nc(C)cc(C)n2)cc1 | -2.81%
8 | COc1ccc([C@H]2[C@H](C(C)=O)N3N=Cc4ccccc4C3C23C(=O)OC(C)(C)OC3=O)cc1 (some centres not stated) | 12.2%
9 | O=C(CN1CCC(NC(=O)Nc2ccccc2)CC1)Nc1cccc([N+](=O)[O-])c1 | -2.36%
10 | O=C(COC(=O)/C=C/c1nc2ccccc2s1)Nc1ccccc1Oc1ccccc1 | -1.69%
11 | O=C(OCc1nnc(-c2ccccc2)o1)c1ccc2c(c1)C(=O)N(CCc1ccccc1)C2=O | -1.64%
12 | O=C(CCC(=O)c1cccs1)NC1CCCCCC1 | 21.2% (active)
13 | COc1ccc(CC(=O)NCC(=O)N/N=C/c2cc(Br)ccc2OC)cc1 | -1.85%
14 | CCCCc1cc(=O)oc2c(C)c(OCC(=O)N3CCC(C(N)=O)CC3)ccc12 | -2.86%
15 | COc1ccccc1CN1CCCC(N2CCN(c3ccc(F)cc3)CC2)C1 (configuration not stated) | 0.35%
16 | CCCc1cc(=O)oc2c(C)c(OC(C)C(=O)NCC(O)c3ccccc3)ccc12 (configuration not stated) | -2.74%
17 | COc1cc(C2/C(=C(\O)c3ccc4c(c3)CC(C)O4)C(=O)C(=O)N2c2nnc(C)s2)cc(OC)c1OC (configuration not stated) | -1.71%
18 | CCCCCCN=C(CC)c1c(O)n(CCCC)c(=O)[nH]c1=O | -2.56%
19 | O=[N+]([O-])c1ccccc1NCc1ccc(Cl)cc1 | 19.5% (active)
20 | Cc1nnc2n1N=C(c1ccc3c(c1)NC(=O)CO3)CS2 | -0.735%
21 | COc1cc(NC(=S)N2CCCC(C)C2)cc(OC)c1OC (configuration not stated) | -2.44%
22 | Cc1cccc(C(=O)N2CCCN(C(=O)c3cccc(C)c3)CC2)c1 | -1.57%
23 | O=C(c1cccnc1)N(c1cc2sc(=O)oc2c2ccccc12)S(=O)(=O)c1ccccc1 | -2.05%

Row | Compound | max response
24 | Fc1cc(F)c2nc(Nc3nc4c(F)cccc4s3)sc2c1 | 13.2% (active)
25 | Cc1cccc(/C(N)=N/OC(=O)c2ccccc2Cl)c1 | 37% (active)
26 | CSCCC(NS(=O)(=O)c1ccc(C)cc1)C(=O)NCCc1c[nH]c2ccccc12 (configuration not stated) | -3.49%
27 | CN(C(=O)c1ccno1)c1nnc(-c2cccnc2)s1 | 7.05%
28 | O=C(Nc1cccc(-c2nc3ncccc3o2)c1)c1ccco1 | 29.9% (active)
29 | O=C(Nc1ccc2oc(-c3ccc4ccccc4c3)nc2c1)c1cccs1 | 42.5% (active)
30 | CC1CCC2(CC1)NC(=O)N(Cc1nnc(-c3cccs3)o1)C2=O (configuration not stated) | 7.72%
31 | COc1cc(NC(=S)NCc2ccco2)c(OC)cc1Cl | -2.3%
32 | Cc1noc(C)c1COc1cccc(C(=O)Nc2cccnc2)c1 | -2.49%
33 | CCc1nc(C)cn1S(=O)(=O)c1cc([N+](=O)[O-])ccc1Cl | -1.54%
34 | COc1nc(NCc2ccc(Cl)cc2)nc(OC)n1 | 9.12%
35 | C=CCNC(=O)c1cc(-c2ccccc2O)on1 | 59.8% (active)
36 | O=C(CSc1nnc(-c2cccs2)n1-c1ccccc1)NCc1ccco1 | -2.76%
37 | CCC(=O)N1c2ccc(S(=O)(=O)CCC(=O)N3CCN(c4ccccc4)CC3)cc2CC1C (configuration not stated) | -1.91%
38 | COc1ccc(C(=O)OCC(=O)NCCCc2ccccc2)cc1OC | 0.591%
39 | Cc1cc(C)n2nc(SCC(=O)NC(=O)NCc3ccco3)nc2n1 | 3.86%
40 | CC1=C[C@H]2Cc3cc(C)cc(C)c3S(=O)(=O)[C@@H]2C=C1 | -2.12%
41 | Cc1ccccc1N1CCN(CCCN2C(=O)C3CCCCN3C2=O)CC1 (configuration not stated) | -0.589%
42 | Nc1c(C(=O)NCc2ccccc2)sc2nc3c(cc12)C(=O)CCC3 | 8.86%
43 | C/C(=N/NC(=O)C1COc2ccccc2O1)c1ccco1 (configuration not stated) | 4.02%
44 | CCOc1ccc(N/C=C/C(=O)c2cc(OC)c(OC)c(OC)c2)cc1 | 3.1%
45 | O=[N+]([O-])C(=c1ccc2c(c1)N1C3=C(CCCC3)CC3CCCCC31N=2)[N+](=O)[O-] (configuration not stated) | 6.06%
46 | CCOC(=O)c1c(-c2ccccc2)oc2ccc(OCC(=O)NN)cc12 | -3.08%

Row | Compound | max response
47 | Cc1cc(-c2n[nH]c(=S)n2/N=C/c2ccco2)n[nH]1 | 0.979%
48 | CCC(C)n1c(-c2cc(OC)c(OC)c(OC)c2)nc2nc3ccccc3nc21 (configuration not stated) | 5.57%
49 | Cc1cc(C)c(NC(=O)CS(=O)CC(=O)Nc2cccnc2)c(C)c1 (configuration not stated) | 3.39%
50 | CCCc1cc(C(=O)Nc2ccc(Cl)cn2)cs1 | 30.5% (active)
51 | COc1ccc2cc(-c3[nH]ncc3CNCCn3nc(C)cc3C)ccc2c1 | 38.8% (active)
52 | CCCCCc1c(C)nc(N2CCN(Cc3ccc4c(c3)OCO4)CC2)[nH]c1=O | -0.993%
53 | CCOc1cc(NC(=O)CCl)c(OCC)cc1NC(C)=O | -3.13%
54 | COc1ccc(N(C)S(=O)(=O)c2ccc3c(c2)CC(C)N3C(=O)C2CC2)c(OC)c1 (configuration not stated) | 3.16%
55 | CCOc1ccc(NC(=S)N2CCCCCC2)cc1 | 26.7%
56 | COc1ccc(CNc2nccs2)cc1 | 15.6% (active)
57 | CC(=O)c1ccc(S(=O)(=O)N(C)CCCC(=O)N(C)Cc2ccccc2F)cc1 | 2.54%
58 | NC(=O)COC(=O)c1ccc2c(c1)C(=O)N(Cc1ccco1)C2=O | -3.87%
59 | Cc1ccc(CN(Cc2cccnc2)C(=S)Nc2cc(Cl)ccc2C)cc1 | -1.05%
60 | Cn1c(COc2ccc(Cl)cc2)nc2ccccc2c1=O | 31.5%
61 | CC1CCN(c2ccc(C(=O)NCc3ccc4c(c3)OCO4)cc2[N+](=O)[O-])CC1 | -5.58%
62 | CCN(CC)CCn1c(/N=C/c2cc(Br)ccc2O)nc2ccccc21 | 8.52%
63 | Oc1ccc(-c2cccc(-c3ccc(O)cc3)c2)cc1 | 29.3% (active)
64 | CN(CC(=O)NCc1ccc(Cl)cc1)S(=O)(=O)c1cccs1 | 10.2% (active)
65 | Cc1ccc(C(=O)NCC(=O)OCc2nnc(-c3ccccc3)o2)cc1 | 23.8% (active)
66 | CCOC(=O)C1CCN(C(=O)COc2cccc3ccccc23)CC1 | 21.6% (active)
67 | O=[N+]([O-])c1cnc2ccc3ccccc3c2c1 | 8.23%
68 | O=C(N/N=C/c1cccc(OCc2ccccc2)c1)c1ccc(Br)o1 | 47.1% (active)
69 | COc1ccc(/C=N/N=C/c2c[nH]c(=O)c(C#N)c2Nc2ccccc2)cc1 | -2.7%

Row | Compound | max response
70 | N#Cc1cccc(CSc2ncnc(N)n2)c1 | 5.59%
71 | NS(=O)(=O)c1ccccc1NC(=O)c1c(O)c2ccccc2[nH]c1=O | 41.2% (active)
72 | CCC(=O)Nc1ccc(C(=O)Nc2ccc3c(c2)C(=O)N(CC2CCCO2)C3=O)cc1 (configuration not stated) | -2.89%
73 | COc1cccc(NC(=O)C2C(c3ccccc3)C2(Cl)Cl)c1 (configuration not stated) | 1.73%
74 | Cc1ccc(-n2c(SCC(=O)Nc3ccc4c(c3)OCO4)nnc2-c2ccccn2)cc1 | -4.03%
75 | CCn1c(=O)c2cc(C(=O)Nc3cccc(C(C)=O)c3)sc2c2ccccc21 | -2.44%
76 | O=C(Nc1nnc(SCc2c(Cl)cccc2Cl)s1)C1CCCO1 (configuration not stated) | 28% (active)
77 | CCCc1nnc(NC(=O)c2cc(OC)cc(OC)c2)s1 | 8.3%
78 | COc1ccccc1CNC(=O)c1ccc(N(C)S(=O)(=O)c2ccc(C)cc2)cc1 | -0.735%
79 | Cc1nc(Nc2ccc3c(c2)OCCO3)c2nnn(Cc3ccccc3Cl)c2n1 | 83.5% (active)
80 | CCNC(=O)COC(=O)CCNC(=O)c1cccc(C)c1 | 10.1%
81 | Cc1cccc(CSc2nc3c(c(=O)n2C)SCC3)c1 | 8.73%
82 | CC1CCN(CCCn2c(SCC(=O)NC3CCCC3)nc3ccccc3c2=O)CC1 | -1.13%
83 | CC(=O)Nc1ccc(S(=O)(=O)N2CCN(C3CCCCCCC3)CC2)cc1 | -5.2%
84 | CCn1cc(C(=O)N[C@@H](C)C(=O)NCCO)c(=O)c2cc3c(cc21)OCO3 | -1.13%
85 | COc1ccc(SCc2noc(C(=O)NCC3CCCO3)c2C(=O)O)cc1 (configuration not stated) | -3.22%
86 | Cc1cc(Cl)ccc1OCCCC(=O)NCc1ccncc1 | 2.81%
87 | CCc1ccccc1NC(=O)CCOc1ccccc1 | 0.846%
88 | COc1ccc(CCNc2cc(C)nc3c(-c4ccc(Cl)cc4)c(C)nn23)cc1OC | -1.95%
89 | c1ccc2c(c1)C(=NC1CCCCC1)NC2=NC1CCCCC1 | -4.35%
90 | Cc1ccc(-c2c(C)n([O-])c3c([n+]2=O)CCC3)cc1 | 2.58%
91 | COc1ccc(-n2cnc3cc(NCc4ccco4)ccc32)cc1 | 20.3%
92 | Nc1nnnn1/N=C/c1cccs1 | -4.55%
